Assay results taken from PubChem BioAssay AID1159580 (chemical genetic matrix, 2015).
About 2,000 (36%) of roughly 5,500 compounds were called active. Another 18% or so got no clear call; they are omitted. Cut-off read from the data, not from the text of the source: active = normalized growth mostly below about 0.91 (no sharp cut-off); inconclusive = no clear call, values can overlap the other calls; inactive = mostly above about 0.92. This is one part of the list.

Assay: chemical genetic growth profiling, strain panel (AID 1159580);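 note: tested at 20 µM; growth read once vehicle control cultures reached saturation at 30 °C; 1 = growth at the plate median or of vehicle wells; lower values mean less growth of the strain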
Details: growth OD

Measured: normalized growth

c1ccc(CC2=NCCN2)cc1
active: S. cerevisiae deletion strains, locus YKL009W, strain mrt4, hits give low values 0.695 | S. cerevisiae deletion strains, locus YKL068W, hits give low values 0.837 | S. cerevisiae deletion strains, locus YKL085W, strain MDH1 (second series), hits give low values 0.836 | S. cerevisiae deletion strains, locus YKL085W, strain MDH1, hits give low values 0.836 | S. cerevisiae deletion strains, locus YLR102C, strain apc9, hits give low values 0.897 | S. cerevisiae deletion strains, locus YML124C, strain tub3, hits give low values 0.904 | S. cerevisiae deletion strains, locus YMR078C, strain ctf18, hits give low values 0.907 | S. cerevisiae deletion strains, locus YNL250W, strain rad50, hits give low values 0.822 | S. cerevisiae deletion strains, locus YNL271C, strain bni1, hits give low values 0.837 | S. cerevisiae deletion strains, locus YNL298W, strain CLA4, hits give low values 0.79 | S. cerevisiae deletion strains, locus YNL307C, strain MCK1, hits give low values 0.877 | S. cerevisiae deletion strains, locus YNR052C, strain pop2, hits give low values 0.911 | S. cerevisiae deletion strains, locus YOL147C, strain pex11, hits give low values 0.915 | S. cerevisiae deletion strains, locus YOR144C, strain elg1, hits give low values 0.917 | S. cerevisiae deletion strains, locus YOR316C, strain cot1, hits give low values 0.919 | S. cerevisiae deletion strains, locus YPR119W, strain clb2, hits give low values 0.896 | S. cerevisiae deletion strains, locus YPR141C, strain kar3, hits give low values 0.767 | S. cerevisiae deletion strains, locus YPR163C, strain tif3, hits give low values 0.885 | S. cerevisiae deletion strains, locus YPR167C, strain met16, hits give low values 0.906
inactive: S. cerevisiae deletion strains, locus YJR075W, strain HOC1, hits give low values 1 | S. cerevisiae deletion strains, locus YKL160W, strain elf1, hits give low values 1.03 | S. cerevisiae deletion strains, locus YKL190W, strain CNB1, hits give low values 0.998 | S. cerevisiae deletion strains, locus YKR001C, strain vps1, hits give low values 0.913 | S. cerevisiae deletion strains, locus YKR026C, strain gcn3, hits give low values 1.03 | S. cerevisiae deletion strains, locus YKR091W, strain srl3, hits give low values 1.01 | S. cerevisiae deletion strains, locus YLL001W, strain dnm1, hits give low values 1.01 | S. cerevisiae deletion strains, locus YLL026W, hits give low values 1.02 | S. cerevisiae deletion strains, locus YLL041C, strain sdh2, hits give low values 1.01 | S. cerevisiae deletion strains, locus YLR027C, strain aat2, hits give low values 1.02 | S. cerevisiae deletion strains, locus YLR039C, strain RIC1, hits give low values 0.931 | S. cerevisiae deletion strains, locus YLR058C, strain SHM2, hits give low values 0.984 | S. cerevisiae deletion strains, locus YLR113W, strain HOG1, hits give low values 0.957 | S. cerevisiae deletion strains, locus YLR221C, strain rsa3, hits give low values 0.997 | S. cerevisiae deletion strains, locus YLR258W, strain gsy2, hits give low values 1.01 | S. cerevisiae deletion strains, locus YLR262C, strain YPT6 (second series), hits give low values 1.03 | S. cerevisiae deletion strains, locus YLR262C, strain YPT6, hits give low values 0.927 | S. cerevisiae deletion strains, locus YLR268W, strain sec22, hits give low values 0.905 | S. cerevisiae deletion strains, locus YLR320W, strain mms22, hits give low values 0.989 | S. cerevisiae deletion strains, locus YLR330W, strain CHS5, hits give low values 0.97 | S. cerevisiae deletion strains, locus YLR342W, strain FKS1 (second series), hits give low values 1.01 | S. cerevisiae deletion strains, locus YLR342W, strain FKS1, hits give low values 1.03 | S. cerevisiae deletion strains, locus YLR357W, strain rsc2, hits give low values 1.03 | S. cerevisiae deletion strains, locus YLR370C, strain arc18, hits give low values 1.01 | S. cerevisiae deletion strains, locus YLR371W, strain rom2, hits give low values 0.909 | S. cerevisiae deletion strains, locus YLR384C, strain iki3, hits give low values 1.03 | S. cerevisiae deletion strains, locus YLR418C, strain cdc73, hits give low values 1.01 | S. cerevisiae deletion strains, locus YML016C, strain PPZ1, hits give low values 1.01 | S. cerevisiae deletion strains, locus YML032C, strain rad52, hits give low values 0.915 | S. cerevisiae deletion strains, locus YML120C, strain ndi1, hits give low values 1.01 | S. cerevisiae deletion strains, locus YMR058W, strain fet3, hits give low values 1.03 | S. cerevisiae deletion strains, locus YMR125W, strain sto1, hits give low values 1.01 | S. cerevisiae deletion strains, locus YMR129W, hits give low values 1.02 | S. cerevisiae deletion strains, locus YMR205C, strain PFK2, hits give low values 1 | S. cerevisiae deletion strains, locus YMR223W, strain ubp8, hits give low values 0.916 | S. cerevisiae deletion strains, locus YMR231W, strain pep5, hits give low values 1.01 | S. cerevisiae deletion strains, locus YMR263W, strain SAP30, hits give low values 0.978 | S. cerevisiae deletion strains, locus YMR307W, strain GAS1, hits give low values 1.03 | S. cerevisiae deletion strains, locus YNL067W, strain RPL9B, hits give low values 0.957 | S. cerevisiae deletion strains, locus YNL071W, strain lat1, hits give low values 1.03 | S. cerevisiae deletion strains, locus YNL128W, strain TEP1, hits give low values 1.01 | S. cerevisiae deletion strains, locus YNL153C, strain GIM3, hits give low values 0.987 | S. cerevisiae deletion strains, locus YNL183C, strain NPR1, hits give low values 0.943 | S. cerevisiae deletion strains, locus YNL209W, strain ssb2, hits give low values 1.02 | S. cerevisiae deletion strains, locus YNL233W, strain BNI4, hits give low values 0.98 | S. cerevisiae deletion strains, locus YNL248C, strain rpa49, hits give low values 1.05 | S. cerevisiae deletion strains, locus YNL322C, strain KRE1 (second series), hits give low values 1.01 | S. cerevisiae deletion strains, locus YNL322C, strain KRE1, hits give low values 0.987 | S. cerevisiae deletion strains, locus YNR049C, strain mso1, hits give low values 0.996 | S. cerevisiae deletion strains, locus YOL006C, strain TOP1, hits give low values 1.09 | S. cerevisiae deletion strains, locus YOL012C, strain htz1 1.4 | S. cerevisiae deletion strains, locus YOR001W, strain rrp6, hits give low values 1 | S. cerevisiae deletion strains, locus YOR061W, strain CKA2, hits give low values 0.986 | S. cerevisiae deletion strains, locus YOR069W, strain VPS5, hits give low values 0.968 | S. cerevisiae deletion strains, locus YOR070C, strain gyp1, hits give low values 0.998 | S. cerevisiae deletion strains, locus YOR080W, strain dia2, hits give low values 1.02 | S. cerevisiae deletion strains, locus YOR083W, strain WHI5, hits give low values 0.976 | S. cerevisiae deletion strains, locus YOR106W, strain vam3, hits give low values 1.03 | S. cerevisiae deletion strains, locus YOR136W, strain idh2, hits give low values 0.937 | S. cerevisiae deletion strains, locus YOR184W, strain ser1, hits give low values 0.899 | S. cerevisiae deletion strains, locus YOR231W, strain MKK1, hits give low values 0.976 | S. cerevisiae deletion strains, locus YOR265W, strain rbl2, hits give low values 0.99 | S. cerevisiae deletion strains, locus YOR270C, strain vph1, hits give low values 1.11 | S. cerevisiae deletion strains, locus YOR290C, strain snf2, hits give low values 1 | S. cerevisiae deletion strains, locus YPL051W, strain arl3, hits give low values 0.989 | S. cerevisiae deletion strains, locus YPL055C, strain LGE1, hits give low values 0.995 | S. cerevisiae deletion strains, locus YPL078C, strain atp4, hits give low values 1.04 | S. cerevisiae deletion strains, locus YPL106C, strain sse1, hits give low values 1.02 | S. cerevisiae deletion strains, locus YPL240C, strain hsp82, hits give low values 1.02 | S. cerevisiae deletion strains, locus YPL241C, strain CIN2, hits give low values 0.99 | S. cerevisiae deletion strains, locus YPL256C, strain CLN2, hits give low values 0.941 | S. cerevisiae deletion strains, strain wtn01, hits give low values 0.917 | S. cerevisiae strains, strain wild type, hits give low values 1
